Screening results deposited in PubChem by Sanford-Burnham Center for Chemical Genomics.
tim23-1 inh – tim23-1 yeast growth inhibition; S. cerevisiae tim23-1 growth, BacTiter-Glo luminescence, 24 h; inhibition, % at 20 µM; actives 1.3% (n = 330,000);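 active means growth inhibition of the mutant yeast at or above 50%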;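 further: temperature-sensitive mutant grown at 25 °C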
tim10-1 inh – inhibits growth of tim10-1 mutant yeast | S. cerevisiae tim10-1 ts strain growth, BacTiter-Glo, 24 h | inhibition, % at 20 µM | actives 2.2% (n = 330,000) | AID 463190;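 active means inhibition of at least 40%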;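 further: mutant grown at 25 °C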
TIM10 inh – growth inhibitors of TIM10 yeast strain. S. cerevisiae TIM10 strain growth, BacTiter-Glo luminescence, 24 h. actives 1.4% (n = 330,000). AID 463195. inhibition, % at 10 µM;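 active means inhibition of 40% or more at the single tested concentration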;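 further: wild-type TIM10 isogenic control strain grown at permissive 25 °C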
NLRP3 yeast inh – NALP3 inhibition in yeast; Yeast reconstituted NLRP3/ASC/caspase-1, beta-gal luminescence, 24 h; inhibition, % at 10 µM; actives 0.39% (n = 330,000); AID 2825;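 active means inhibition of 50% or more; inactive means inhibition below 50%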
NALP1 inh – NALP1 inhibition. S. cerevisiae NALP1/ASC/caspase-1 growth, X-gal OD620, 72 h. inhibition, % at 10 µM. actives 0.61% (n = 280,000); in the data active means inhibition mostly above about 24%, no sharp cut-off; inactive means mostly below about 32%
tim10-1 confirm – confirmation of tim10-1 mutant yeast growth inhibitors | shares compounds with tim10-1 inh | S. cerevisiae tim10-1 ts strain growth, BacTiter-Glo, 24 h | inhibition, % at 20 µM | actives 56% (n = 7,400) | AID 463213;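 active means inhibition of yeast growth at or above a set limit in either of two repeat tests at 20 µM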;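 further: tim10-1 mutant grown at permissive 25 °C to find synthetic lethal compounds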
Numbers stand for hits. Hits are enriched below; roughly 4% of the tested compounds scored in any of these assays.

Results for CCOc1ccc(N=C2NC(=O)CS2)cc1 ?
tim23-1 inh: inactive; tim10-1 inh: inactive; TIM10 inh: inactive; NLRP3 yeast inh: inactive; NALP1 inh: inactive

Results for CCCCn1c(N)c(N(CCOC)C(=O)CSc2n[nH]c(-c3ccc(OC)cc3)n2)c(=O)[nH]c1=O ?
tim23-1 inh: inactive; tim10-1 inh: inactive; TIM10 inh: inactive; NLRP3 yeast inh: inactive; NALP1 inh: inactive

What do the screens show for `COc1ccc(-c2nc3ccccc3c(=O)n2N)cc1`?
tim23-1 inh: inactive; tim10-1 inh: inactive; TIM10 inh: inactive; NLRP3 yeast inh: inactive; NALP1 inh: inactive

Results for CCOC(=O)/C=C/C(=O)OCC(=O)Nc1c(Cl)cccc1Cl ?
tim23-1 inh: inactive; tim10-1 inh: inactive; TIM10 inh: inactive; NLRP3 yeast inh: inactive; NALP1 inh: inactive

Results for CC1=NN(c2ccccc2)C(=O)/C1=C/c1ccc(Cl)cc1 ?
tim23-1 inh: inactive; tim10-1 inh: inactive; TIM10 inh: inactive; NLRP3 yeast inh: inactive; NALP1 inh: inactive

How did O=C(/C=C/c1ccccc1F)c1cccc([N+](=O)[O-])c1 do in these assays?
tim23-1 inh: inactive; tim10-1 inh: 51; TIM10 inh: inactive; NLRP3 yeast inh: inactive; NALP1 inh: inactive; tim10-1 confirm: 48

How did COc1ccc(S(=O)(=O)NCC2CC3C=CC2C3)cc1OC (stereo not given) do in these assays?
tim23-1 inh: inactive; tim10-1 inh: inactive; TIM10 inh: inactive; NLRP3 yeast inh: inactive; NALP1 inh: inactive

Results for O=C(c1ccc(Cl)cc1)c1ccc(CN2C(=O)c3ccccc3C2=O)o1 ?
tim23-1 inh: inactive; tim10-1 inh: 41; TIM10 inh: inactive; NLRP3 yeast inh: inactive; NALP1 inh: inactive; tim10-1 confirm: inactive

Results for CC(C)(C)C(=O)OCc1nc(-c2ccc(Cl)cc2)cs1 ?
tim23-1 inh: inactive; tim10-1 inh: 45; TIM10 inh: inactive; NLRP3 yeast inh: inactive; NALP1 inh: inactive; tim10-1 confirm: 42

What do the screens show for `CCc1nnc(NC(=O)CN2CCN(Cc3ccc(F)cc3)CC2)s1`?
tim23-1 inh: inactive; tim10-1 inh: inactive; TIM10 inh: inactive; NLRP3 yeast inh: inactive; NALP1 inh: inactive

Results for Cc1cccc(N=Nc2cn[nH]c2-c2ccco2)c1 ?
tim23-1 inh: inactive; tim10-1 inh: inactive; TIM10 inh: inactive; NLRP3 yeast inh: inactive; NALP1 inh: inactive

Results for C=C1CCC[C@]2(C)C[C@H]3OC(=O)C(CNCCN(C)C)[C@H]3CC12 (stereo not given in full) ?
tim23-1 inh: inactive; tim10-1 inh: 46; TIM10 inh: inactive; NLRP3 yeast inh: inactive; NALP1 inh: inactive; tim10-1 confirm: 44

How did CCCc1ccc(-c2cc(NC(=O)CSc3nnc(N)s3)n(-c3ccccc3)n2)cc1 do in these assays?
tim23-1 inh: inactive; tim10-1 inh: 43; TIM10 inh: inactive; NLRP3 yeast inh: inactive; NALP1 inh: inactive; tim10-1 confirm: inactive

Results for CSCCC(NC(=O)c1ccccc1Cl)C(=O)N(C)Cc1cccs1 (stereo not given) ?
tim23-1 inh: inactive; tim10-1 inh: inactive; TIM10 inh: inactive; NLRP3 yeast inh: inactive; NALP1 inh: inactive

What do the screens show for `CCC(C)OC(=O)C[N+](C)(C)CCOC1CC2CCC1(C)C2(C)C` (stereo not given)?
tim23-1 inh: inactive; tim10-1 inh: 41; TIM10 inh: inactive; NLRP3 yeast inh: inactive; NALP1 inh: inactive; tim10-1 confirm: inactive

What do the screens show for `Cc1ccc(C(=O)c2c(C)oc3c2C(=O)C(=O)c2ccccc2-3)cc1`?
tim23-1 inh: inactive; tim10-1 inh: inactive; TIM10 inh: inactive; NLRP3 yeast inh: inactive; NALP1 inh: inactive

Results for CCN(C(=O)C1CCCN1S(=O)(=O)c1ccc2c(c1)n(C)c(=O)c(=O)n2C)c1ccccc1 (stereo not given) ?
tim23-1 inh: inactive; tim10-1 inh: inactive; TIM10 inh: inactive; NLRP3 yeast inh: inactive; NALP1 inh: inactive

What do the screens show for `COc1cc(C)nc(N(C)S(=O)(=O)c2ccccc2Cl)n1`?
tim23-1 inh: inactive; tim10-1 inh: 43; TIM10 inh: inactive; NLRP3 yeast inh: inactive; NALP1 inh: inactive; tim10-1 confirm: inactive

What do the screens show for `Cc1ccc2c(c1)c(/C=C/c1cc[n+](C)cc1)c(C)n2C`?
tim23-1 inh: inactive; tim10-1 inh: inactive; TIM10 inh: inactive; NLRP3 yeast inh: inactive; NALP1 inh: inactive

How did CCc1cc(-c2n[nH]c(=S)n2-c2cccc(C)c2)cs1 do in these assays?
tim23-1 inh: inactive; tim10-1 inh: 43; TIM10 inh: inactive; NLRP3 yeast inh: inactive; NALP1 inh: inactive; tim10-1 confirm: 30
